Experimental data taken from the supplement of paper PMC3898565.
± gives the uncertainty stated by the source.

Tested on: U87
Experiment: cell viability relative to vehicle control; higher = less growth inhibition (less active)
Conditions: 10 µM; 72 h
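Also: viable cell number estimated from Alamar Blue fluorescence read at 560/90, part of a single-dose primary screen of an FDA-approved drug library.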

| Structure (SMILES) | cell viability [%] |
| --- | --- |
| CCCc1nc(C)c2c(=O)nc(-c3cc(S(=O)(=O)N4CCN(CC)CC4)ccc3OCC)[nH]n12 | 107.7 ± 0.41 |
| COc1ccc(CC(C)NCC(O)c2ccc(O)c(NC=O)c2)cc1 (configuration not stated) | 98.7 ± 1.3 |
| O=c1ncc(F)c[nH]1 [5-fluoro-2-pyrimidone] | 106.8 ± 0.67 |
| COCCCOc1ccnc(C[S+]([O-])c2nc3ccccc3[nH]2)c1C (configuration not stated) | 108.6 ± 0.87 |
| OCCN1C[C@H](O)[C@@H](O)[C@H](O)[C@H]1CO | 123 ± 2.4 |
| CCCN1CCCC[C@H]1C(=O)Nc1c(C)cccc1C | 107 ± 1.1 |
| COc1cc2c(cc1OC)C(=O)C(CC1CCN(Cc3ccccc3)CC1)C2 (configuration not stated) [Donepezil] | 99.1 ± 1.4 |
| COC(=O)Nc1nc2cc(C(=O)c3ccc(F)cc3)ccc2[nH]1 | 30 ± 7.6 |
| CCN(CC)CC(=O)Nc1c(C)cccc1C | 94.8 ± 2.8 |
| COc1cc(-c2ccc(=O)[nH]n2)ccc1OC(F)F | 111 ± 3.7 |
| O=c1cnn([C@@H]2O[C@H](CO)[C@@H](O)[C@H]2O)c(=O)[nH]1 | 94.8 ± 1.9 |
| CN1CCN(c2c(F)cc3c(=O)c(C(=O)O)cn4c3c2SCC4)CC1 | 99.9 ± 1.7 |
| O=C(O)CCNC(=O)c1ccc(/N=N/c2ccc(O)c(C(=O)O)c2)cc1 | 99.6 ± 1.4 |
| C[C@]12C=CC(=O)C=C1CC[C@@H]1[C@@H]2[C@@H](O)C[C@@]2(C)[C@H]1CC[C@]2(O)C(=O)COC(=O)CCC(=O)O | 104 ± 0.49 |
| CCCc1nc(C(C)(C)O)c(C(=O)OCc2oc(=O)oc2C)n1Cc1ccc(-c2ccccc2-c2nnn[nH]2)cc1 | 102 ± 1.9 |
| CC1CCN(CCCC(=O)c2ccc(F)cc2)CC1 [Metylperon] | 106 ± 1.2 |
| CCCCC(=O)N(Cc1ccc(-c2ccccc2-c2nnn[nH]2)cc1)[C@H](C(=O)O)C(C)C | 108 ± 3 |
